Test results as given in PubChem BioAssay (NCI).
The panel holds about 79,000 compounds, 15% with a hit somewhere; the sample as a whole holds those more often. Values without a mark were called inactive. The source made the active and inactive calls. Cut-off read from the data, not from the text of the source: active = growth inhibition above about 70%; inactive = the rest.

Legend:
[1] = NCI Yeast Anticancer Drug Screen. Data for the rad50 strain (AID 155);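 note: 0% = growth of vehicle-only cultures of the same strain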; settings: S. cerevisiae rad50 strain growth inhibition; at 50.0 µM; hits give high values
Procedure, shortened: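 Genetically altered yeast (DNA repair pathway); compound treatment; growth inhibition vs vehicle ctrl.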

[2] = NCI Yeast Anticancer Drug Screen. Data for the mec2-1 strain (AID 157); settings: S. cerevisiae mec2-1 strain, at 50.0 µM, hits give high values
Procedure, shortened: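 Readout is yeast growth inhibition, normalised to vehicle-treated controls, in the mec2-1 strain exposed to compound.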

[3] = NCI Yeast Anticancer Drug Screen. Data for the sgs1 mgt1 strain (AID 161);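 note: 0% = growth of cultures given vehicle only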; settings: S. cerevisiae sgs1 mgt1 strain, at 50.0 µM, hits give high values
Procedure, shortened: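 This yeast growth screen uses a strain with defined DNA-repair lesions; compound-treated growth is compared with vehicle-treated growth.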

[4] = NCI Yeast Anticancer Drug Screen. Data for the cln2 rad14 strain (AID 165);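 note: 0% = growth equal to vehicle treated cultures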; settings: S. cerevisiae cln2 rad14 strain, at 50.0 µM, hits give high values
Procedure, shortened: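 Relative to vehicle controls, growth inhibition of compound-treated cln2 rad14 yeast was recorded.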

[5] = NCI Yeast Anticancer Drug Screen. Data for the bub3 strain (AID 167); settings: S. cerevisiae bub3 mutant strain, at 50.0 µM, hits give high values
Procedure, shortened: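 Yeast carrying a defined mutation is treated with each compound, and growth is compared with that of vehicle-exposed cells to give inhibition.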

[6] = NCI Yeast Anticancer Drug Screen. Data for the mlh1 rad18 strain (AID 175); settings: S. cerevisiae mlh1 rad18 strain growth inhibition; at 50.0 µM; hits give high values
Procedure, shortened: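 Test agents were incubated with a yeast strain of defined genotype (DNA damage repair defect). Inhibition of growth was derived by comparison with vehicle-exposed cultures.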

| Compound | growth inhibition [1] | growth inhibition [2] | growth inhibition [3] | growth inhibition [4] | growth inhibition [5] [%] | growth inhibition [6] |
| --- | --- | --- | --- | --- | --- | --- |
| Cc1ccc2cc(CCCC(=O)O)ccc2c1 | 43.4% | 25.8% | 38.7% | 31.6% | 40.9 | 24.9% |
| CCOC(=O)C1(C)CCC(C(=O)OC)C1=O (stereo unspecified) | -36.1% | -31.1% | -54.8% | -5.45% | -59.6 | -18.1% |
| C#CCN(CC#C)C(=O)Nc1ccc(Cl)cc1 | -33.5% | -21.4% | -11.2% | -47% | -16.2 | 3.45% |
| COC(=O)c1nn(-c2ccccc2)c(=O)cc1N=[N+]=[N-] | -31% | -5.2% | -39.2% | -12.8% | -14.2 | -54.4% |
| CC1(C#N)CCCC(c2ccccc2)(c2ccccc2)C1=O (stereo unspecified) | 43.2% | 40.5% | 49.2% | -9.25% | 23.9 | 34.5% |
| C/C(=N/NC(N)=O)C1=CCCCC1 | -7% | 7.3% | 6.35% | 4.1% | 0.7 | 7.4% |
| CN(C)c1ccn(C2OC(CO)C(O)C2SC(C)(C)C)c(=O)n1 (stereo unspecified) | -1.2% | 3.95% | -2.05% | 10.8% | -1.25 | 13.8% |
| CCCCc1c2c(nn1C(C)=O)C(=O)C=C(Nc1ccccc1)C2=O | 21.8% | 21.8% | 19.7% | -7.65% | 4.7 | 9.5% |
| CC[N+](C)(CC)c1cccc(OC(=O)N2CCCCC2)c1 | 7.8% | 3.45% | 16.4% | 0.2% | -4.75 | -16.9% |
| NCC1CCC(C(=O)O)CC1 (stereo unspecified) | -14.4% | -9.35% | -10% | -20.9% | -24.9 | -21.6% |
| O=C(NN=C1c2ccccc2-c2ccccc21)C(F)(F)F | 87% (active) | 2.05% | 4.65% | 31.2% | 6 | 21.9% |
| Nc1ccccc1C(=O)Nc1ccc(Cl)cc1C(=O)O | -7% | -3% | -14.2% | -14.8% | 2.65 | -5.1% |
| CC1=CNNc2ccccc21 | -2.6% | 1.45% | -4.6% | 8% | -14.4 | 5.1% |
| [Cl][Eu]([Cl])[Cl] | 22.4% | 17.9% | 24.2% | 42.9% | 34.2 | 19.8% |
| CCc1nc2c(cnn2C)c(=O)n1-c1ccccc1 | -5% | -6.35% | -1.2% | 3.9% | 10.6 | 7.55% |
| N#CCc1nc(-c2ccccc2)n[nH]1 | 11.2% | 4.55% | 13.1% | 5.6% | 4.5 | 11.7% |
| O=C(NCCc1c(-c2ccccc2)[nH]c2ccccc12)C1CCCCC1 | -10.6% | 17.9% | 32.6% | -6.1% | 30.9 | -2.3% |
| CC(=O)NC1C(OCc2ccccc2)OC(CO)C(O)C1OC(C)C(=O)NC(C)C(=O)N[C@@H](CCC(=O)OCCCNC1c2ccccc2Nc2cccc([N+](=O)[O-])c21)C(N)=O (stereo partly specified) | 63.4% | 82.7% (active) | 78.2% (active) | 83.5% (active) | 11.7 | 77.8% (active) |
| CC1=CN2C(c3ccc(Cl)cc3)=NON(c3ccc(C)cn3)C2C=C1 (stereo unspecified) | -21.6% | -4.75% | 0.65% | -50.8% | 5.25 | 8.35% |
| COc1ccc(C=C2C(=O)OC(C)(C)OC2=O)cc1OC | -6.7% | -8.85% | -8.5% | 30% | -23.8 | -4.85% |
| Cc1ccc(C(=O)/C=C/c2ccco2)cc1 | 49% | 33.6% | 46% | 33.5% | 34.5 | 61.3% |

| Compound | growth inhibition [1] | growth inhibition [2] | growth inhibition [3] | growth inhibition [4] | growth inhibition [5] [%] | growth inhibition [6] |
| --- | --- | --- | --- | --- | --- | --- |
| COc1ccc([N+](=O)[O-])c2c(NCCC[N+](C)(C)[O-])c3ccccc3nc12 | 24.9% | -13.3% | 3.05% | -46.8% | -19.2 | 19.7% |
| Cc1cc2nc(C(C)C(=O)c3ccc(Cl)cc3)c(=O)[nH]c2cc1C (stereo unspecified) | -12.1% | -12.7% | -0.9% | 0.5% | -24.4 | -3.9% |
| O=C1c2ccccc2Cc2ccc(O)cc21 | 47.1% | 21.3% | 11.1% | 10.3% | 11.8 | 10.8% |
| Cc1ccc2nc(CC(=O)c3ccccc3)c(CC(=O)c3ccccc3)nc2c1 | 0.7% | -17% | 2.25% | 24.1% | 0.15 | -2.9% |
| CCC(=O)NCCCCCN1CCCCC1 | 8.55% | 5.35% | 9.75% | -15.6% | -1.1 | 9.05% |
| CCCCCCC(NC(C)=O)C(=O)O (stereo unspecified) | 3.85% | -4.7% | 13.9% | 6.35% | 4.3 | 3.5% |
| CCCCCCCCCC(CCCCCCCC(=O)O)NC(C)=O (stereo unspecified) | 32.3% | 16.6% | 7.45% | 32.5% | -18.1 | 1.05% |
| COC(=O)C1CCCN1C(=O)C(C)=O (stereo unspecified) | 16.9% | 10.4% | -4.85% | -40.5% | 5.4 | -5.45% |
| CCN1CC(C(=O)NC(C)C(=O)O)Cc2ccccc21 (stereo unspecified) | 7.2% | -1.25% | 9.15% | -31% | 1.45 | -8% |
| CN(C)/C(N)=N/S(=O)(=O)c1ccc(C#N)cc1 | 5% | 2.85% | -0.25% | 6.1% | 4.7 | 2.45% |
| CCCC(=O)Nc1cc(C(=O)N2C[C@@H]3C[C@]34C2=CC(=O)c2[nH]cc(C)c24)n(COC)c1 | 26.5% | 10.5% | 30.6% | 10.1% | 8.9 | 47.4% |
| NC(=O)N/N=C(/CC1C(=O)Oc2ccccc21)c1ccccc1O (stereo unspecified) | -8.35% | -4.7% | -9.7% | -14.3% | -24.9 | 14% |
| NC(CSCCSCCSCC(N)C(=O)O)C(=O)O (stereo unspecified) | -4.45% | 0.1% | 11.2% | -9.05% | -38.4 | -4.5% |
| c1cc2c3c(c1)ccc1cccc(c13)C2 | 39.6% | -26.2% | 12.8% | 11.9% | 24.6 | 27.1% |
| CCOCCNCc1ccc(Cl)cc1Cl | 4% | -1.45% | -5% | 2.85% | 7.8 | -9.7% |
| C=CCOC(=O)CC=C | -8.7% | -3.1% | 4.75% | 6.7% | -11.4 | 5.3% |
| CCOC(=O)c1nc2ccccc2nc1NCc1ccc(OC)cc1 | -6.5% | -6.45% | -30.4% | 6.55% | -22.4 | 3.4% |
| S=c1sc2c(Cl)nc(Cl)nc2n1-c1ccccc1 | -17.2% | -4.95% | -13.6% | -1% | 9.65 | -11.2% |
| O=S(=O)(Nc1ccc(Cl)cc1)c1ccc(F)cc1 | -9.45% | -15.8% | -11.6% | 11.9% | -29.1 | 3.95% |
| O=C1C2C=CC(n3[nH]c(=O)n(Cc4ccccc4)c3=O)CC2C(=O)N1c1ccc(Br)cc1 (stereo unspecified) | -3.8% | 3.8% | 3.1% | -30.4% | 4.15 | 2% |
